A selection: hits, their analogues and other compounds. The true share with any hit is near 6.4%.
Luc counter – Counterscreen for Luciferase (Kinase-Glo TM) Inhibition; Luciferin 4-monooxygenase (Photuris pensylvanica), Q27757; Kinase-Glo luciferase, ATP luminescence, 8 min; Potency, µM (highest dose often 38.3 µM), for inactives: at the top dose activity change, negative = inhibition, most hits filed as inhibitors; 200,000 compounds, 0.28% hits; AID 1379, 2008; note: nearly all actives have a fitted effect of over 60% in size
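Kinase-Glo luciferase light output from ATP and luciferin was measured with 10 uM ATP, within the enzyme's linear range. Buffer: 50 mM imidazole pH 7.2, 50 mM KCl, 7 mM MgCl2, 0.01% Tween 20, 0.05% BSA; luminescence read after 8 min at ambient temperature.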
RORgamma inh – qHTS for inhibitors of ROR gamma transcriptional activity; Nuclear receptor ROR-gamma (Mus musculus), P51450; Drosophila S2 Gal4-RORgamma UAS-luciferase reporter, 20 h; 310,000 compounds, 5.4% hits; AID 2551, 2010; Potency, µM (doses to about 53.6 µM), for the others: at the top dose activity change, negative = inhibition, most hits filed as inhibitors; note: nearly all actives have a fitted effect of over 60% in size
Target sequence (P51450 whole entry, looked up, the tested form may be a part): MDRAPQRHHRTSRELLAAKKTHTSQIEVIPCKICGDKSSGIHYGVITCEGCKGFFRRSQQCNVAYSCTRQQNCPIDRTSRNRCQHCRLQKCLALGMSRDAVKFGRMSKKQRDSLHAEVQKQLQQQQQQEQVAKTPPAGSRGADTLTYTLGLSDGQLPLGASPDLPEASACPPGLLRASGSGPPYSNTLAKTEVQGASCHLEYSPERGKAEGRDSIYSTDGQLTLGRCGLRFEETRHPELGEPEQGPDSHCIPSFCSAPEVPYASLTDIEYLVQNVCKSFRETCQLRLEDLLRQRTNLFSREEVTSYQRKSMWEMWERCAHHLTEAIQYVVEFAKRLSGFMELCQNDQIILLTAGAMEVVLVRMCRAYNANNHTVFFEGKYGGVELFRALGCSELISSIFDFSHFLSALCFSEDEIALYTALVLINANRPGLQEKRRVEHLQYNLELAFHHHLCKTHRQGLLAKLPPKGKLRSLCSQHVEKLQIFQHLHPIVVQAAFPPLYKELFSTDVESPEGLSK
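ROR gamma transcriptional activity was tracked as Gal4-UAS luciferase output in stably transfected Drosophila Schneider cells, with compound added 1 hr before 700 uM copper sulfate induction and a 20 hr ambient-temperature incubation.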
VP16 counter – VP16 counterscreen qHTS for inhibitors of ROR gamma transcriptional activity. Drosophila S2 Gal4-VP16 UAS-luciferase, luminescence, 20 h. Potency, µM (highest dose often 53.6 µM), inactives show top-dose activity, negative = inhibition, most hits filed as inhibitors. 310,000 compounds, 3.5% hits. AID 2546, 2010;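 note: Gal4-VP16 expression switched on by copper sulfate through the metallothionein promoter; nearly all actives have a fitted effect of over 50% in size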
* = called active by the depositor; u = inconclusive; x = no result shown; [ ] = another dose, or the depositor's remark. Calls come from the whole dose curve; as a rule, active = well fitted curve in the direction sought with a large enough effect; inconclusive = small, poorly fitted or top-dose-only effect, or another doubt; inactive = no such curve, though single readings can be large; an effect the other way counts as inactive or inconclusive. % is set by controls: 0 for no effect and ±100 for the full control effect; potency is the fitted concentration of half-maximal effect.

SMILES	Luc counter	RORgamma inh	VP16 counter
COc1cc(C(=O)N/N=C/c2ccc(OC)c(CN3CCN(c4ccc(F)cc4)CC3)c2)ccc1O	-3%	-7%	-6%
O=S(=O)(c1ccccc1)N1CCN(c2cc(-c3ccccc3)nc3ncnn23)CC1	-4%	u	5.6µM*
CCC(NC(=O)Cc1c(C)c2cc3c(cc2oc1=O)OC(C)(C)CC3)C(=O)O (centres undefined)	x	31%	7%
COc1ccc(/C=C/C(=O)N2CC(C)OC(C)C2)cc1OC (centres undefined)	x	-10%	2%
O=C(/C=C/Nc1ccccc1F)c1ccc(Br)cc1	-11%	10µM*	u
CC(NC(=O)c1cc(COc2c(F)cccc2F)on1)c1cnn(-c2ccccc2)c1 (centres undefined)	0%	u	6%
O=[N+]([O-])c1ccc2c(c1)[nH]c(=S)n2-c1ccccc1	0%	5µM*	-7%
O=C1CCCC=C1[C@H](O)c1ccc([N+](=O)[O-])cc1	x	18%[10 µM]	-4%[10 µM]
C=CCC1(O)C=CCC2C3C4C(OC(C)(C)C)C2C1C34 (centres undefined)	x	-3%[10 µM]	6%[10 µM]
O=C(O)c1ccncc1.O=C(O)c1ccncc1.[Cl][Pt]([Cl])([Cl])[Cl]	-8%[7.66 µM]	x	x
C=C1CCC2C(CC2(C)C)C(=O)CCC1O (centres undefined)	-2%	5%	8%
Cc1ccc(Cl)cc1NC(=O)c1ccccc1OCC(=O)Nc1ccc(Cl)cc1	2%	u	11µM*
CCCCOc1ccc(/C=N/NC(=O)c2csc(C)c2C)cc1	-4%	11µM*	u
CNC(=O)COC(=O)/C=C/c1cccc(F)c1	0%	-1%	3%
Cc1ccc(-c2nnn(CC(=O)N(CC(=O)NC3CCCCC3)c3ccccc3F)n2)o1	x	22%	-4%
COc1ccc(NS(=O)(=O)c2cccc(C(=O)N/N=C/c3cn(-c4ccccc4)nc3-c3ccc(OC)cc3)c2)cc1	x	-16%	-14%
CCc1nnc(NC(=O)CCN2C(=O)C3CCCCC3C2=O)s1 (centres undefined)	x	5%	3%
O=C(NCc1ccc(-c2nc3ccccc3s2)cc1)c1ccco1	-5%	4%	-16%
COc1cc(NC(=S)NC2CC2)c(OC)cc1Cl	2%	10µM*	u
CC(C)(C)OC(=O)N/N=C\c1cccnc1	-10%	-37%	u
CC(=O)c1sc(NC(=O)c2c(F)cccc2F)nc1C	-2%	-2%	21%
O=C(CNC(=O)C(c1ccccc1)c1ccccc1)N/N=C/c1ccc(O)cc1O	x	-33%	-9%
O=C(Nc1ccccc1)C1=C[C@H](c2ccc3c(c2)OCO3)C[C@H](OCCCCO)O1	x	-45%	-28%
CCOc1ccc(/C=N/OC(C)C(=O)NCc2ccc3c(c2)OCO3)cc1 (centres undefined)	-1%	13%	-2%
CC12C(=O)N(c3ccc(C(=O)N4CCOCC4)cc3)C(=O)C1C1c3ccccc3C2c2ccccc21 (centres undefined)	-1%	-5%	-8%
SMILES	Luc counter	RORgamma inh	VP16 counter
O=C(CSc1ccc(-c2cccs2)nn1)c1cccs1	-4%	22%	u
CCC(NC(=O)Nc1nnc(C(F)(F)F)s1)(C(F)(F)F)C(F)(F)F	1%	u	3.5µM*
COc1ccc(N(CC(=O)NCCc2ccc(OC)c(OC)c2)S(=O)(=O)c2ccc(OC)c(OC)c2)cc1	x	-9%	-10%
O=c1cc(-c2ccccc2Cl)oc2cccc(O)c12	-2%[39.9 µM]	27%[96.6 µM]	-3%[96.6 µM]
CCOC(=O)c1ccc(NS(=O)(=O)c2cn(C)cn2)cc1	x	27%	-6%
CC(C)(C)c1cc(Cc2ccccc2)[nH]n1	1%	18µM*	-1%
CC(=O)OC1CC2C(C)(C)C(O)CC(O)[C@@]2(C)C2CC[C@@]3(C)C(=CC(=O)OC3c3ccoc3)[C@]12C (some centres undefined)	1%	5%	11%
COc1cc2c(cc1OC)CN(c1ccc([N+](=O)[O-])cc1Cl)CC2	27%	u	18µM*
CC(=O)Nc1ccc(N2C(=O)CSC2c2ccccc2)cc1 (centres undefined)	x	1%	-3%
C=Cn1cc[n+](CC(=O)c2ccc(-c3ccccc3)cc2)c1	x	29%	-12%
CCCC[C@H](CC)CN1CN(C[C@@H](CC)CCCC)CC(C)(N)C1	0%[17.1 µM]	-10%[2.98 µM]	-10%[17 µM]
Cc1ccsc1/C=N/NC(=O)c1ccncc1	-6%	3.5µM*	7.1µM*
C/C(=N\NC(=O)c1ccc(-c2ccccc2)cc1)c1cccc(N)c1	-2%	13µM*	-16%
